iPSC survival up – enhancers of single-cell hiPSC survival, primary screen, ATPlite luminescence. survival enhancement, % at 20 µM. AID 602274, 2012. 100% = ROCK inhibitor wells, 0% = DMSO. 360,000 compounds, 0.044% hits; in the data active means survival enhancement above about 18%;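 further: cells exposed to compounds for 16 hours before the ATP read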
CRFBP-R2 agonist – agonists of CRF-BP/CRF-R2 complex, primary screen, cell-based, HEK293, calcium dye fluorescence, uHTS; calcium dye fluorescence (FLIPR); percent of saturating CRF peptide response; activation, % at 13.2 µM; CRF-binding protein / CRF receptor 2 complex (human); 350,000 compounds, 0.46% hits; AID 588473, 2011;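 active means activation of at least 50%, plus an integration ratio under a set limit after plate pattern correction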;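 further: plate controls were neutral control wells without compound for no effect and CRF at EC100 for full effect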
SKN-1 inh – suppressors of acrylamide-induced Pgst-4::GFP reporter in worms, primary screen, SKN-1 inhibitor project, whole organism, uHTS, GFP/RFP fluorescence ratio, strain VP596; C. elegans VP596 Pgst-4::GFP/RFP ratio, 24 h; inhibition, % at 21.8 µM; 360,000 compounds, 0.49% hits;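 active means interference check ratio from 0.5 to 1.5 plus GFP to RFP signal ratio inhibition reaching or exceeding a fixed threshold, cut at about 30% in these data, passing the limit was not always enough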
TAG inh – inhibitors of triacylglycerol accumulation, primary screen, cell-based, uHTS, fluorescence, H9c2 | AID 651582, 2012 | inhibition, % at 12.5 µM | 230,000 compounds, 0.66% hits | H9c2 cells, Nile Red lipid (TAG) fluorescence; cells loaded with 200 µM oleic acid;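 active means pattern-corrected inhibition of lipid staining of at least 50% with the nuclear-stain viability signal not falling by more than 50%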;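 further: 0% = DMSO wells and 100% = triacsin C control wells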
Cardio protect – cardioprotection against H2O2-induced cell death, primary screen, uHTS, H9c2 cells, ATPLite luminescence | H9c2 cardiomyocytes, H2O2 injury protection, 2 h | protection from H2O2 cell death, % at 20 µM | 360,000 compounds, 0.63% hits | AID 588492, 2011;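 active means compounds giving at least 50% protection of heart cells from peroxide-induced death in the single-dose screen, raw or plate-pattern-corrected value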;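 further: 0% = DMSO wells with peroxide and 100% = DMSO wells without peroxide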
CRFBP-R2 block – antagonists of CRF-BP/CRF-R2 complex, primary screen, cell-based, HEK293, calcium dye fluorescence, uHTS; CRF-induced calcium fluorescence; inhibition, % at 11.8 µM; 350,000 compounds, 0.59% hits; AID 588475, 2011;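 active means inhibition of the ligand-induced calcium signal above about 50% at the single tested concentration, limit read from the data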
* marks the source's active call; other numbers are inactive results; x = not tested or not shown. In the library only some 2.5% were active in any assay of this set; here they are far more common.

SMILES	iPSC survival up	CRFBP-R2 agonist	SKN-1 inh	TAG inh	Cardio protect	CRFBP-R2 block
CCCCn1c(=O)[nH]c2nc3cc(NC(C)=O)ccc3nc2c1=O	-1	22	3	6	22	-6
Cc1ccc(C(C)(C)C)cc1S(=O)(=O)Nc1nc2ccccc2nc1Cl	-1	12	-8	x	-7	64*
Nc1ncc(S(=O)(=O)c2ccc([N+](=O)[O-])cc2)s1	-2	-4	-12	-6	3	1
N#C/C(=C\c1ccc(Cl)cc1Cl)c1n[nH]c(Cn2cncn2)n1	2	3	44*	-2	-6	-13
Cc1cccc(C(=O)NC(C(=O)Nc2nc(-c3ccccn3)cs2)C(C)C)c1 (stereo not drawn)	0	1	-9	-2	66*	6
O=c1ccc2cc(S(=O)(=O)NCc3ccccc3)ccc2[nH]1	0	0	-1	1	1	99*
C/C=C/C(=O)Nc1cccc(C2=NOC3(C2)C[C@@H](C(N)=O)N(C(=O)c2cc([N+](=O)[O-])cc([N+](=O)[O-])c2C)C3)c1 (stereo partly drawn)	4	232*	3	-9	1	-245
O=Nc1nc2ncccn2c1-c1ccccc1	-1	7	0	-9	6	58*
CCCCCn1nnnc1C1(C)CCC(=O)N1Cc1ccco1 (stereo not drawn)	x	x	-3	x	x	x
CCN1C/C(=C/c2ccc(OC)c(O)c2)C(=O)/C(=C/c2ccc(OC)c(O)c2)C1	-1	-1	2	0	16	5
Nc1nc2ncccn2c1-c1ccc(F)cc1	x	x	0	x	x	x
FC(F)(F)c1cc(Cl)c2nc(-c3ccccc3)c(Cc3cccc(Cl)c3)n2c1	0	x	19	x	x	x
CN(CC(=O)NCCc1ccccc1)S(=O)(=O)c1cccs1	3	5	-27	-5	4	26
CC(C)CN=Cc1c(O)c([N+](=O)[O-])cc2oc3c(c12)CCCC3	0	1	-1	x	95*	13
CN1C(=O)c2ccc(N3CCCC3)cc2C1=O	-1	19	14	x	1	17
O=C(NNC(=S)NC(=O)c1cccs1)c1ccc(O)cc1	1	2	7	12	24	-1
CCOc1cc(-c2cn(S(=O)(=O)c3cccc4nsnc34)nc2N)cc(OCC)c1OCC	-2	-2	-10	x	-2	70*
NC(=O)NCCC1=CCCCC1	0	6	0	-10	0	-29
O=C(Cn1[nH]c(=O)c2ccccc2c1=O)OCC(=O)N(Cc1ccccc1)Cc1ccccc1	2	1	12	-3	106*	-17
C=CCN1C(c2ccc(Br)cc2)=CS/C1=C(/C#N)c1nnc(N2CCOCC2)n1-c1ccccc1	1	0	-1	-15	16	11
NC(=O)c1ccc(-n2nnnc2SCC(=O)c2ccc(O)c(O)c2)cc1	0	0	-11	-12	4	-9
Cn1c(Cc2ccccc2)nnc1SCC(=O)Nc1ccc2c(c1)OCO2	-1	-1	46*	-6	-3	5
NC(=O)CSc1nnc(-c2ccc(S(=O)(=O)N3CCCCC3)cc2)n1-c1ccccc1	0	37	8	x	5	-63
COc1cccc(C(=O)N/N=c2\oc3c(OC)cccc3cc2C(=O)NCc2ccccc2)c1	3	4	3	x	76*	-11
